Rab9 prom act = Rab9 promoter activation. Huh7 Rab9 promoter-luciferase reporter, luminescence, 24 h. Potency, µM (top dose mostly 9.22 µM), inactives show at the highest dose activation, negative = inhibition, actives largely listed as activators. actives 2.8% (n = 320,000); also: % of control where 0% means no effect; nearly all actives have a fitted effect of over 60% in size
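Luciferase signal after 10 min detection reagent at ambient indicates Rab9 promoter upregulation; stably transfected Huh7 cells were treated 24 h with compound in DMSO at 37 °C, 5% CO2.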
ELG1 genotoxic = genotoxicity induction in ELG1-luciferase HEK293T cells; HEK293T ELG1-luciferase reporter, luminescence, 16 h; AID 504466; actives 1.3% (n = 330,000); Potency, µM (highest dose often 46 µM), for inactives: at the highest dose activity change, positive = activation, most hits filed as activators; also: % of control where 0% means no effect; nearly all actives have a fitted effect of over 60% in size
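Genotoxicity was scored as increased ELG1-luciferase reporter signal, measured by ONE-Glo luminescence (30 min, room temperature). Compound or vehicle exposure of the HEK293T reporter cells lasted 16 hr at 37°C.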
SMN2 splice up = increases expression of the SMN2 splice variant. HEK293 SMN2-luciferase splicing reporter, luminescence, 30-36 h. Potency, µM (highest dose often 46.1 µM), without a hit: at the top dose activity change, positive = activation, most hits filed as activators. actives 2.8% (n = 210,000). AID 1458; also: % of control where 0% means no effect; nearly all actives have a fitted effect of over 55% in size
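HEK293 cells carry an SMN2 minigene-luciferase reporter in which exon 7 inclusion puts luciferase in frame. Cells were seeded at 2000 cells/well, attached for 10-12 hours, then exposed to compounds for 30-36 hours at 37C before ONE-Glo luminescence.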
FLuc modulator = counter-screen for miR-21 project: firefly luciferase inhibitors or activators | purified FLuc, Km substrates, luminescence inhibition | Potency, µM (titrated, usually from 57.5 µM), for the others: top-dose activity change, negative = inhibition, actives largely listed as inhibitors | actives 6.9% (n = 360,000) | AID 588342;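 also: plate controls were vehicle for no effect and reference inhibitor for full effect; nearly all actives have a fitted effect of over 55% in size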
Target sequence (P08659 whole entry, looked up): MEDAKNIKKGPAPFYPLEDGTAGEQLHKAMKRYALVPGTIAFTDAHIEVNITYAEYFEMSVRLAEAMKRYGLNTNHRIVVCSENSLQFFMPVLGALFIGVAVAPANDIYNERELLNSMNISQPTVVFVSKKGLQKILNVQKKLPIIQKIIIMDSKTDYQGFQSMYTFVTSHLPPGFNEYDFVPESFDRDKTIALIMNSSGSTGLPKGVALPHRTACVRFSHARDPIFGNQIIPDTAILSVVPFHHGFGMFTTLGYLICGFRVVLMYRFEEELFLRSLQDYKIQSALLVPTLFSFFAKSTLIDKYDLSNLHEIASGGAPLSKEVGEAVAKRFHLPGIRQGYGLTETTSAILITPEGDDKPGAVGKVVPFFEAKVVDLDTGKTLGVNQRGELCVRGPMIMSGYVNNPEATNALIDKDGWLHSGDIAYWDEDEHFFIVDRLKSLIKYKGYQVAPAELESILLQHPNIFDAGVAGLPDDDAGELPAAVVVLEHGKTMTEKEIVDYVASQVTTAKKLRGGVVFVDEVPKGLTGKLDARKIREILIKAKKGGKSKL
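Purified P. pyralis luciferase (10nM final) with 10uM D-luciferin and 10uM ATP (Km levels) in 50mM Tris acetate pH 7.5, 10mM Mg acetate, 0.01% Tween-20, 0.05% BSA; qHTS 6-point titration, ~60 µM downward; luminescence read.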
NPC1 promoter act = NPC1 promoter activation; Huh7 NPC1 promoter luciferase reporter, 24 h; Potency, µM (series often up to 9.22 µM), for the others: at the top dose activation, actives largely listed as activators; actives 2.4% (n = 320,000); also: % of control where 0% means no effect; nearly all actives have a fitted effect of over 60% in size
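NPC1 promoter–luciferase Huh7 cells; 24 h compound; luminescence.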
* hit, by the source's call; ? = inconclusive; . = no result shown; [ ] = remark or other dose. Only some compounds are listed: those with a hit (about 7.4% of all), similar ones and a draw of the others. Calls follow the shape of the dose curve; as a rule, active = well fitted curve in the direction sought with a large enough effect; inconclusive = small, poorly fitted or top-dose-only effect, or another doubt; inactive = no such curve, though single readings can be large; an effect the other way counts as inactive or inconclusive. Potency is read from the fitted curve at half-maximal effect.

SMILES | Rab9 prom act | ELG1 genotoxic | SMN2 splice up | FLuc modulator | NPC1 promoter act
COC(=O)c1ccccc1NC(=O)NCc1ccc2c(c1)CCN2C(=O)c1ccccc1 | . | . | . | -11% | .
O=C1c2ccccc2S(=O)(=O)N1CC1CC(c2ccc(Cl)cc2)=NO1 (configuration not stated) | 2.2µM* | 16µM* | 16µM* | 2.4µM* | 3.5µM*
CC1(C)OC[C@@H]2O[C@H](n3cnc4c(N)nc(Cl)nc43)[C@@H](OS(C)(=O)=O)[C@@H]2O1 | . | . | 1%[9.22 µM] | . | .
C/C(=N\Nc1cc(N2CCOCC2)ncn1)c1ccccc1 | 2.5µM* | ? | . | 5.4µM* | 2.5µM*
CCOc1ccc(/C=C2\CCC(C3CCCC3)C2=O)cc1 (configuration not stated) | 4µM* | ? | . | 0.54µM* | 3.5µM*
Cc1nn(-c2ccccc2)c2sc(C(=O)N3CCOCC3)cc12 | 3.5µM* | ? | 11µM* | 11µM* | ?
CCc1ccc(N2CCn3c2nc2c3c(=O)n(Cc3ccc(F)cc3)c(=O)n2C)cc1 | . | . | . | 9.5µM* | .
COc1cc(NC(=O)c2ccc(N)nc2)cc(C(=O)Nc2cccc(C(F)(F)F)c2)c1 | 3% | 7% | . | 7.6µM* | 2%
COc1ccc(/C=N/NC(=S)Nc2cccc(C(=O)O)c2)cc1OC | -1% | 3% | 2% | 5.4µM* | 1%
CN1CCc2c(sc3c2C(=O)NC(c2ccc(OC(=O)c4ccc(C(C)(C)C)cc4)cc2)N3)C1 (configuration not stated) | . | . | -1% | 11µM* | .
C[C@@H](C(=O)Nc1nc2ccc(F)cc2s1)N1C(=O)C2CC=CCC2C1=O (some centres not stated) | 2% | 3% | 31% | -18% | 13%
COc1ccccc1C/C(N)=N/OC(=O)/C=C/c1ccccc1 | 15% | 2% | 6% | ? | -1%
N#C/C(=C/c1cn(CC(=O)O)c2ccccc12)C(=O)Nc1ccccc1 | -8% | 2% | . | 15µM* | -3%
Cc1ccccc1CCNC(=O)c1ccc2c(c1)nc1n2CCC(C)C1 (configuration not stated) | . | . | . | 8.5µM* | .
CCOC(=O)c1ccc(-c2ccc(/C=C(\C#N)c3nc4ccc(C)cc4[nH]3)o2)cc1 | . | . | -4% | -12% | .
C=CCN1c2ccccc2[C@]23C[C@@H](C(=O)OC)N(S(=O)(=O)c4ccc(C(F)(F)F)cc4)C2=NC(C(=O)OC)=C(C(=O)OC)[C@H]13 | . | . | -3%[9.22 µM] | . | .
O=C(Cc1ccccc1)Nc1nc(-c2cccs2)cs1 | 20% | 4% | -7% | 19µM* | 25%
Cc1cc(N)ccc1-c1cc2ccccc2oc1=O | 29% | 9% | . | ? | 20%
O=C(CSc1nc2ccc(Cl)cc2[nH]1)c1cccs1 | 28% | 16% | . | 13µM* | 12%
COC(=O)c1cc2sc(C)cc2n1Cc1ccc(Br)cc1F | . | . | -6% | -1% | .
COc1cccc2cc(C(=O)NCc3ccccc3)c(=N)oc12 | 3% | 14% | . | 11µM* | -4%
COc1ccc(C)cc1-n1nc2ccccc2n1 | -1% | 2% | 1% | -5% | -5%
COc1ccc(-c2nc(C#N)c(N3CCC(C(N)=O)CC3)o2)cc1 | -2% | -3% | -9% | -13% | -3%
COc1ccccc1CNC(=O)CCn1c(=O)c2ccccc2n(CC(=O)Nc2ccc(C)cc2Cl)c1=O | . | . | 16% | 1% | .
O=C(OCC(=O)N1CCCC1)c1ccccc1OCc1ccccc1 | 10% | ? | 13µM* | 17µM* | 0%
SMILES | Rab9 prom act | ELG1 genotoxic | SMN2 splice up | FLuc modulator | NPC1 promoter act
COc1cc(CCC(=O)NCc2ccc3c(c2)CCN3C(=O)c2ccc(F)cc2)cc(OC)c1OC | . | . | . | 7% | .
CC(C)(C)c1ccc(C(=O)Nc2cccnc2)cc1 | 4µM* | 2.3µM* | . | 2.7µM* | 2.8µM*
O=C(O)COn1c(-c2ccccc2)nc2ccc([N+](=O)[O-])cc21 | ? | 18% | 29% | 15µM* | 26%
COc1ccccc1Oc1ccc2c(c1)C(=O)N(c1ccccc1)C2=O | 1% | -1% | -15% | 9.5µM* | -6%
CCOc1cc2c(C#N)c(N3CCCCC3)nc(N)c2c(N)n1 | ? | ? | -20% | 15µM* | 1%
CCOc1ccc(NC(=O)CSc2nc(=O)[nH]c3c2CCC3)cc1 | . | . | . | -9% | .
COC(=O)c1sc(NC(=O)c2c(-c3ccccc3)noc2C)nc1C | -2% | 2% | . | ? | 1%
Cc1cc(C)nc(Nc2n[nH]c(-c3ccccc3Cl)n2)n1 | ? | ? | 14µM* | 6.7µM* | ?
Nc1c(-c2ccccc2)cnn1-c1ccc(C(=O)O)cc1 | 0.32µM* | ? | 3.2µM* | 1.7µM* | ?
Cc1cc(C)c(NC(=O)C(C)n2nc(C)c3sc4ccccc4c3c2=O)c(C)c1 (configuration not stated) | . | . | . | -18% | .
O=C(O)C(Cc1ccccc1)N1C(=O)c2cccc3cccc(c23)C1=O (configuration not stated) | 1% | -5% | . | -11% | -2%
COc1cc(NC(=O)CN2CCCN(Cc3cccc(F)c3)S2(=O)=O)cc(OC)c1 | . | . | . | 0% | .
O=c1c2ccccc2nc2oc3ccccc3n12 | 1.6µM* | 10µM* | . | 7.6µM* | 1.6µM*
COc1cc(NC(=O)CSc2nc(-c3ccco3)cc(C(F)(F)F)n2)cc(OC)c1OC | . | . | -8% | 0% | .
CC(=O)NC12CC3CC(C1)CC(C(=O)Nc1nc4ccc(F)cc4s1)(C3)C2 | ? | -1% | . | 13µM* | ?
CC(=O)Nc1ccccc1OCc1nnc(-c2ccc(Cl)cc2)o1 | -1% | 7% | ? | ? | 17%
CC(=O)c1ccc(NC(=O)Cn2c3ncccc3c(=O)n2-c2ccc(C)cc2)cc1 | . | . | -6% | -9% | .
Cc1snc(SCC(=O)c2ccc(F)cc2)c1C#N | 2.8µM* | 10% | 20% | ? | ?
NC(=O)c1ccsc1NC(=O)COC(=O)/C=C/c1ccccc1[N+](=O)[O-] | . | 1% | . | . | .
COc1ccccc1/C=C1\SC(=S)N(CCC(=O)Nc2ccc(C(=O)O)c(O)c2)C1=O | 5% | 4% | . | 6µM* | -1%
Cc1cc2cc(CNC(=O)Nc3cccc(Cl)c3)ccc2n1C | 0% | 23µM* | -25% | -4% | 1%
O=C(c1cnccn1)N1CCC[C@@]2(CCN(Cc3ccccc3)C2)C1 | . | . | -2% | . | .
COc1ccc(C(=O)N2CCC3(CCCN(Cc4cc(C(F)(F)F)cc(C(F)(F)F)c4)C3)CC2)cc1 | . | . | -7% | . | .
O=C(NCc1ccco1)c1noc2c1CCCC2 | 27% | 2% | -3% | -10% | 17%
Cc1ccc2c(c1)C(=O)C1(O)CCN(c3ccccc3)C1=N2 (configuration not stated) | . | . | 3% | . | .
Cc1ccc(/C=C(\C#N)C(=O)Nc2ccccn2)o1 | 2.5µM* | 5.2µM* | 18µM* | 8.5µM* | ?
COc1ccc(/C(C)=N/Nc2ccc(F)cc2F)c(O)c1 | ? | ? | ? | 11µM* | 10%
COc1ccc(Nc2nc(-c3c[nH]c4ccccc34)cs2)cc1 | 20% | 13% | ? | 15µM* | 23%

Bioassay records (PubChem BioAssay)
